Laboratory results taken from publication PMC7862700, “An all-to-all approach to the identification of sequence-specific readers for epigenetic DNA modifications on cytosine”.

What was measured:
Assay in all cases: DAPPL (digital affinity profiling via proximity ligation, sequencing); 10 mM Tris-HCl pH 7.5, 50 mM NaCl, 1 mM DTT, 4% glycerol, room temperature, 30 min; GST-TFs on glutathione beads, 16-mer random dsDNA library, 0.1% formaldehyde crosslink after washing; high values mean tight binding
FLI1 = target: T1, FLI1 (Homo sapiens, UniProt Q01543 1-452); conditions: protein: recombinant; tags: N-terminal GST; dsDNA, one strand shown
T1 sequence: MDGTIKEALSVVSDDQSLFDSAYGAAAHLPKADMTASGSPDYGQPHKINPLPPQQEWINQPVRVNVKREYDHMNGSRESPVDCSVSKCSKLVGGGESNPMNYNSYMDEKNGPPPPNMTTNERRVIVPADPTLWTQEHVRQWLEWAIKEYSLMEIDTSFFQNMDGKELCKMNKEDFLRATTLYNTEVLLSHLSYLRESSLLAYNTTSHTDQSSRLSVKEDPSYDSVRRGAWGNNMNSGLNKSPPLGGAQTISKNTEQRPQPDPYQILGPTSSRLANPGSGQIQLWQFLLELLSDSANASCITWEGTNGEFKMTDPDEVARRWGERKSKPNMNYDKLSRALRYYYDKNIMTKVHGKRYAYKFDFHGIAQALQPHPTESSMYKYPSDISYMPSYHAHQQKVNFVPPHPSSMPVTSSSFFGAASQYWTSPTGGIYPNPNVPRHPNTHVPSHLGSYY
Procedure, shortened: (§1)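 Each value of binding signal is a hexamer's read frequency for a factor divided by the same hexamer's frequency in the tag-only sample. Barcoded, bead-captured GST fusions of human transcription factors made in yeast were pooled with that sample and incubated with 200 nmole of a random double-stranded 16-mer DNA library in Tris/NaCl/DTT/glycerol buffer at room temperature for 30 min. Washing, 0.1% formaldehyde crosslinking, proximity ligation, PCR and Illumina NextSeq500 sequencing followed.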

ELK1 = target: T2, ELK1 (Homo sapiens, UniProt P19419 1-428); conditions: protein: recombinant; tags: N-terminal GST; dsDNA, one strand shown
T2 sequence: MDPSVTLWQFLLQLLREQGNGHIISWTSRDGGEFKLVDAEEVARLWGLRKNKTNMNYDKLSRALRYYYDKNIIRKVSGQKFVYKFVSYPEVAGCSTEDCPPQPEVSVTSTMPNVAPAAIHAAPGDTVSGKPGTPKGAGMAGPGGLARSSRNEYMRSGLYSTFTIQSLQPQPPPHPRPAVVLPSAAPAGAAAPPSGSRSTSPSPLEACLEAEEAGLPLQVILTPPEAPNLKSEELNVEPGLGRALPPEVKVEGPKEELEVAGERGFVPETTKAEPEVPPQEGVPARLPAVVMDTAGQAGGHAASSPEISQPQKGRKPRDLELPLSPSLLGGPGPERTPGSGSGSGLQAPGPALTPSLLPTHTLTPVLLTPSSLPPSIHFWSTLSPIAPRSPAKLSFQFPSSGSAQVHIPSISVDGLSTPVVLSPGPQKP
Procedure, shortened: as §1

GABPA = target: T3, GABPA (Homo sapiens, UniProt Q06546 1-454); conditions: protein: recombinant; tags: N-terminal GST; dsDNA, one strand shown
T3 sequence: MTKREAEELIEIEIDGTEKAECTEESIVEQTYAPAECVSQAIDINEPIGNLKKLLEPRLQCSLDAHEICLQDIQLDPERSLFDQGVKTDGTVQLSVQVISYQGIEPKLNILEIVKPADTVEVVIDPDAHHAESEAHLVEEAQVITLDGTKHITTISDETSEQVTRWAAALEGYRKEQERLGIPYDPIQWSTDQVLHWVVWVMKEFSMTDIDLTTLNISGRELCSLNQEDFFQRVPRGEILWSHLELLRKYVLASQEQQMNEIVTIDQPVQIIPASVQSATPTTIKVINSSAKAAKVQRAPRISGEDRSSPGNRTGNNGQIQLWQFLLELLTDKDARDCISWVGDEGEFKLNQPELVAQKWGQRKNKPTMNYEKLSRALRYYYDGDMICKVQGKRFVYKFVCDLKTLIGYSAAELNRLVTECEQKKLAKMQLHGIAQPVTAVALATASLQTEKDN
Procedure, shortened: as §1

ERG = target: T4, ERG (Homo sapiens, UniProt P11308 1-479); conditions: protein: recombinant; tags: N-terminal GST; dsDNA, one strand shown
T4 sequence: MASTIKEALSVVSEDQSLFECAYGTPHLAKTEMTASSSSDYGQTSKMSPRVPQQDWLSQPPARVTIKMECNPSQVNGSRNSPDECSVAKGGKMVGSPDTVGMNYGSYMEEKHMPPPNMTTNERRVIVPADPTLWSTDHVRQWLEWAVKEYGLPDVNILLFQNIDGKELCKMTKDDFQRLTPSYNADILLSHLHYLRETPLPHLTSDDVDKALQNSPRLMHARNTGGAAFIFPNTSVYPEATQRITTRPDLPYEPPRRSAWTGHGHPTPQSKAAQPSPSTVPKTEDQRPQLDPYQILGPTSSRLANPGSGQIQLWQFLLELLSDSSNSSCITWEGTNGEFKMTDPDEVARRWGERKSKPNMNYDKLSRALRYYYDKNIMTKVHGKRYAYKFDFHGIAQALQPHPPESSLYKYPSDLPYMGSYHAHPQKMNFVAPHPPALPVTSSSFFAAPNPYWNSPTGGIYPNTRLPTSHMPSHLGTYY
Procedure, shortened: as §1

ELF1 = ELF1 (Homo sapiens, UniProt P32519 1-619); conditions: protein: recombinant; tags: N-terminal GST; dsDNA, one strand shown
Procedure, shortened: as §1

EHF = target: T5, EHF (Homo sapiens, UniProt Q9NZC4 1-300); conditions: protein: recombinant; tags: N-terminal GST; dsDNA, one strand shown
T5 sequence: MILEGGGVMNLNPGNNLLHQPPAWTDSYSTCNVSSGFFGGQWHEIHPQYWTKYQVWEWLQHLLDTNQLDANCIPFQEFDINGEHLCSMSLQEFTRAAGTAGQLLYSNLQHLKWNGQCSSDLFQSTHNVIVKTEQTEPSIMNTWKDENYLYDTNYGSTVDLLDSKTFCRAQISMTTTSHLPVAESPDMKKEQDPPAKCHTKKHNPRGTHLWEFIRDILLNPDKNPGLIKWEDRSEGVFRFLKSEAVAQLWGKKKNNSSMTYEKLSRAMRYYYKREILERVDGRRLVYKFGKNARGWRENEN
Procedure, shortened: as §1

SPI1 = SPI1 (Homo sapiens, UniProt P17947 1-270); conditions: protein: recombinant; tags: N-terminal GST; dsDNA, one strand shown
Procedure, shortened: as §1

SPIB = SPIB (Homo sapiens, UniProt Q01892 1-262); conditions: protein: recombinant; tags: N-terminal GST; dsDNA, one strand shown
Procedure, shortened: as §1

ELK3 = target: T6, ELK3 (Homo sapiens, UniProt P41970 1-407); conditions: protein: recombinant; tags: N-terminal GST; dsDNA, one strand shown
T6 sequence: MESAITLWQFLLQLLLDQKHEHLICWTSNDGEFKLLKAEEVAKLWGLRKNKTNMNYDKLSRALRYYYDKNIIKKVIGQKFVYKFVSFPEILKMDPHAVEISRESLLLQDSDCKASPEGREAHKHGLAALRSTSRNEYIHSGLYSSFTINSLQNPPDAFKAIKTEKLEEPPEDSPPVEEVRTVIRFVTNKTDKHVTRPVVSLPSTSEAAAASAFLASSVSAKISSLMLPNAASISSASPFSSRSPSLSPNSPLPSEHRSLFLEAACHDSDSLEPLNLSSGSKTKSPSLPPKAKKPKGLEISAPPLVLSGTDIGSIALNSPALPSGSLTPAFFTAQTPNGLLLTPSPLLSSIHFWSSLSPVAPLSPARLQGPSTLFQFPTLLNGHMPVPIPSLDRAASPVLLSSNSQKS
Procedure, shortened: as §1

FEV = target: T7, FEV (Homo sapiens, UniProt Q99581 1-238); conditions: protein: recombinant; tags: N-terminal GST; dsDNA, one strand shown
T7 sequence: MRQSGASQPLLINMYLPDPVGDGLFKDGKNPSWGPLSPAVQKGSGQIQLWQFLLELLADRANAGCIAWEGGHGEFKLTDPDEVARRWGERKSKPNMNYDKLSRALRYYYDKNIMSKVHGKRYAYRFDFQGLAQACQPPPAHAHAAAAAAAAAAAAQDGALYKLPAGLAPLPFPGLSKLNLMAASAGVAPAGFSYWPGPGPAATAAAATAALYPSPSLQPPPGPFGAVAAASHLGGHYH
Procedure, shortened: as §1

ETV5 = ETV5 (Homo sapiens, UniProt P41161 1-510); conditions: protein: recombinant; tags: N-terminal GST; dsDNA, one strand shown
Procedure, shortened: as §1

HSF1 = HSF1 (Homo sapiens, UniProt Q00613 1-529); conditions: protein: recombinant; tags: N-terminal GST; chain copies: 3; dsDNA, one strand shown
Procedure, shortened: as §1

SPIC = target: T8, SPIC (Homo sapiens, UniProt Q8N5J4 1-248); conditions: protein: recombinant; tags: N-terminal GST; dsDNA, one strand shown
T8 sequence: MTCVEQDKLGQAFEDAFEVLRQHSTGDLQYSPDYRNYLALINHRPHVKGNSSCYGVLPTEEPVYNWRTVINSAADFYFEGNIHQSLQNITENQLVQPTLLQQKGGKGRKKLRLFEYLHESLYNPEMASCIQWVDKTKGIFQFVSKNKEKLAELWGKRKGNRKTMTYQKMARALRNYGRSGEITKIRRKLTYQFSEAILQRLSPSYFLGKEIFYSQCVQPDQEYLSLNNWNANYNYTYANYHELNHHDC
Procedure, shortened: as §1

ELF4 = ELF4 (Homo sapiens, UniProt Q99607 1-663); conditions: protein: recombinant; tags: N-terminal GST; dsDNA, one strand shown
Procedure, shortened: as §1

ELK4 = target: T9, ELK4 (Homo sapiens, UniProt P28324-2 1-405); conditions: protein: recombinant; tags: N-terminal GST; dsDNA, one strand shown
T9 sequence: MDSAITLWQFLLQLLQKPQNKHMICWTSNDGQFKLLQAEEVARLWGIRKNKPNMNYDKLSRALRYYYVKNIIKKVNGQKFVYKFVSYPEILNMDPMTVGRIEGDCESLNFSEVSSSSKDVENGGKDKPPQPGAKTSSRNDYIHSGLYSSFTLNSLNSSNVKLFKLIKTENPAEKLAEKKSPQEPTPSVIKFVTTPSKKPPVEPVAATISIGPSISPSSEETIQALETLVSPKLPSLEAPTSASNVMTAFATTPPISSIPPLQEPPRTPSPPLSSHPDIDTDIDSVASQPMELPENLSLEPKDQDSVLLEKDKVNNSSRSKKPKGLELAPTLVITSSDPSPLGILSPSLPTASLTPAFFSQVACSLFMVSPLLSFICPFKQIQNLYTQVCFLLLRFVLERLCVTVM
Procedure, shortened: as §1

ETV2 = target: T10, ETV2 (Homo sapiens, UniProt O00321 1-342); conditions: protein: recombinant; tags: N-terminal GST; dsDNA, one strand shown
T10 sequence: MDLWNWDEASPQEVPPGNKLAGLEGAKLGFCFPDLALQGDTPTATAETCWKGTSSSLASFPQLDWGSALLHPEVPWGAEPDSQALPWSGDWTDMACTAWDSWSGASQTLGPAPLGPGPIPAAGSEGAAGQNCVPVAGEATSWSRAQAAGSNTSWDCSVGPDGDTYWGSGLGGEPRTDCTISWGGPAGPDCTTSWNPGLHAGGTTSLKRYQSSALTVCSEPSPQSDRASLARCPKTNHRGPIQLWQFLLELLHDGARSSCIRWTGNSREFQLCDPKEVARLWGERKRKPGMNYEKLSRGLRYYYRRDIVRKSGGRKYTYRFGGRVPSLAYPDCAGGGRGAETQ
Procedure, shortened: as §1

ELF3 = target: T11, ELF3 (Homo sapiens, UniProt P78545 1-371); conditions: protein: recombinant; tags: N-terminal GST; dsDNA, one strand shown
T11 sequence: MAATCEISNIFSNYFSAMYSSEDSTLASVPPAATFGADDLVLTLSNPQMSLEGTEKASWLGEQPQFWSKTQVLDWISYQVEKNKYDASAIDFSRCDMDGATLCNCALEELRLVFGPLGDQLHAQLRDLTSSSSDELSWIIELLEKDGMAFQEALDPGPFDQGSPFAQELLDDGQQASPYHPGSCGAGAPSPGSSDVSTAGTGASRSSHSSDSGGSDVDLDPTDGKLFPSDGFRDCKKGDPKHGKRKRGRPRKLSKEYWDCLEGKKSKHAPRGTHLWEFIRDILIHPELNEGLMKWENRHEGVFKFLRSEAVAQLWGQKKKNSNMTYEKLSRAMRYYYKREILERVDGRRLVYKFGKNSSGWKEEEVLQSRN
Procedure, shortened: as §1

CRX = CRX (Homo sapiens, UniProt O43186 1-299); conditions: protein: recombinant; tags: N-terminal GST; dsDNA, one strand shown
Procedure, shortened: as §1

Sequence of ELF1 (P32519 whole entry): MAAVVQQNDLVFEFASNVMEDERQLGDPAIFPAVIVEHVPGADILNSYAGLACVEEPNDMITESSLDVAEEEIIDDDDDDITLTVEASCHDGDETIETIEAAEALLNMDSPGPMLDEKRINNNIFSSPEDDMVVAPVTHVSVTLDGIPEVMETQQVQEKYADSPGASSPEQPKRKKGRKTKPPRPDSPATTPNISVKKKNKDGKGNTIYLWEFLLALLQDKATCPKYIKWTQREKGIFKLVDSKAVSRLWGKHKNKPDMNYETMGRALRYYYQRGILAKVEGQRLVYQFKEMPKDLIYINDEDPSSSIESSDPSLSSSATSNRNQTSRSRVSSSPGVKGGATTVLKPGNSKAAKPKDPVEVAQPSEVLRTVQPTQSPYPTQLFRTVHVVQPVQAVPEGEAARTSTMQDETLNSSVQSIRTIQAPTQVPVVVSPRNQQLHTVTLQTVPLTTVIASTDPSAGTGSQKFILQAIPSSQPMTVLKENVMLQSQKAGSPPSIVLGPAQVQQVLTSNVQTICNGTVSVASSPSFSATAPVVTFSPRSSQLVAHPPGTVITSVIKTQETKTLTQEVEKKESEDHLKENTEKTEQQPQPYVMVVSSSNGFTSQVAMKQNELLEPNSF
Sequence of CRX (O43186 whole entry): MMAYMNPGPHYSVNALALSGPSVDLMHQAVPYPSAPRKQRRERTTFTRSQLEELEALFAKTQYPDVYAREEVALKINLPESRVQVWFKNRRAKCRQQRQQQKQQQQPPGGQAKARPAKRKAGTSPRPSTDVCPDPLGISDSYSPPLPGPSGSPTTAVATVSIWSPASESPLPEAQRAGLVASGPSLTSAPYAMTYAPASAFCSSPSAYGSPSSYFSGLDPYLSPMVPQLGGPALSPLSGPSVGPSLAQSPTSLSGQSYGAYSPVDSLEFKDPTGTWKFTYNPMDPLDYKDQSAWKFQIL
Sequence of ETV5 (P41161 whole entry): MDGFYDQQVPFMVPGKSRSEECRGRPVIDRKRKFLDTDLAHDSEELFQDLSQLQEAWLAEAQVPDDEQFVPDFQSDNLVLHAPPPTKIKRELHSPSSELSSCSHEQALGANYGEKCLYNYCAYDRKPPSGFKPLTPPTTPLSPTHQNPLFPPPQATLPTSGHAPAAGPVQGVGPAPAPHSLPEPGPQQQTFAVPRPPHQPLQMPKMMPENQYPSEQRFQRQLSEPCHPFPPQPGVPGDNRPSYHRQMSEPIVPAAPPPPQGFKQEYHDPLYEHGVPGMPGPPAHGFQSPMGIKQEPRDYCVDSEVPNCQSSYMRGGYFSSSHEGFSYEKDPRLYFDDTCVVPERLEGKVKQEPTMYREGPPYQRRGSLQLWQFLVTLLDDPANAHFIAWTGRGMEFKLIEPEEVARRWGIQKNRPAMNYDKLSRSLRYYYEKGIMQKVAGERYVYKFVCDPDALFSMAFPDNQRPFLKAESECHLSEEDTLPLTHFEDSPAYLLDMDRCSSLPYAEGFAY
Sequence of HSF1 (Q00613 whole entry): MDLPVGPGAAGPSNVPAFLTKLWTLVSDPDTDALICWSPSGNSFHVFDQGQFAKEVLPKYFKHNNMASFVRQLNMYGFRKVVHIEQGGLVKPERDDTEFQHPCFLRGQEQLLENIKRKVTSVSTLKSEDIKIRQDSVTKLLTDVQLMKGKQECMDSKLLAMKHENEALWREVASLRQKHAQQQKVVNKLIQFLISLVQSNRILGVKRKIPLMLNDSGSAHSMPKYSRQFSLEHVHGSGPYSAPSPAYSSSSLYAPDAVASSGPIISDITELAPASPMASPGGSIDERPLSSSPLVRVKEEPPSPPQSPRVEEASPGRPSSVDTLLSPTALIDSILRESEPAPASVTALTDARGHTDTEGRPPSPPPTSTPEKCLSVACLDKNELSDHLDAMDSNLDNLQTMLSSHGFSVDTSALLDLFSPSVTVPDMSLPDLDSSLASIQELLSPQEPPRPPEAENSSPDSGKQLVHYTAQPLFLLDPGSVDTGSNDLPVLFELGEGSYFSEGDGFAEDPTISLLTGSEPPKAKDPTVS
Sequence of ELF4 (Q99607 whole entry): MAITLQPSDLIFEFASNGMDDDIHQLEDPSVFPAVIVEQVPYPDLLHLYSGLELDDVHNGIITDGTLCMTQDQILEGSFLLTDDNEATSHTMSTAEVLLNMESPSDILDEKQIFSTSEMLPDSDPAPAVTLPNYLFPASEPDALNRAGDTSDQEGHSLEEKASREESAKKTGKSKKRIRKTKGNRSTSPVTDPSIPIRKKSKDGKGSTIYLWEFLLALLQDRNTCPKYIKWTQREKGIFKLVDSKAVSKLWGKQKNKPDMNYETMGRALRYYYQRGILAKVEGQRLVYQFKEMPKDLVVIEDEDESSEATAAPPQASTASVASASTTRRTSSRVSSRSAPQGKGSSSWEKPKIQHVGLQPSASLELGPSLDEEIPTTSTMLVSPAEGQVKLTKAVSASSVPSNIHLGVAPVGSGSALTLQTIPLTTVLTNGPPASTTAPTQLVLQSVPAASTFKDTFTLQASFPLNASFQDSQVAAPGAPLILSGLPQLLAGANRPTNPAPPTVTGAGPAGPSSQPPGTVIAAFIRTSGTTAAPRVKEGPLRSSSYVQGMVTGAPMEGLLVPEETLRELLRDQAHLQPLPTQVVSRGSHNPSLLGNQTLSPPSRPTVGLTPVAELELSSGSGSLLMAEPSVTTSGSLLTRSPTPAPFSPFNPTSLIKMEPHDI
Sequence of SPIB (Q01892 whole entry): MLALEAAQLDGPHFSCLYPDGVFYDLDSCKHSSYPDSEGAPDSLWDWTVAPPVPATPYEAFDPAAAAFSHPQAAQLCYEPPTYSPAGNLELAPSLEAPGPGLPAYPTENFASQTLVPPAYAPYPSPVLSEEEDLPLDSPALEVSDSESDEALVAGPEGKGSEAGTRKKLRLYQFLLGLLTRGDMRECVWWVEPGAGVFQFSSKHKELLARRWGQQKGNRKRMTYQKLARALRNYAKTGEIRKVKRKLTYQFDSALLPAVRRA

## AGTTAA
FLI1
  binding signal: 1.02 fold enrichment (6-mer frequency, TF over GST control)
ELK1
  binding signal: 1.09 fold enrichment (6-mer frequency, TF over GST control)
GABPA
  binding signal: 1.05 fold enrichment (6-mer frequency, TF over GST control)
ERG
  binding signal: 1.12 fold enrichment (6-mer frequency, TF over GST control)
ELF1
  binding signal: 1.01 fold enrichment (6-mer frequency, TF over GST control)
EHF
  binding signal: 1.08 fold enrichment (6-mer frequency, TF over GST control)
SPI1
  binding signal: 1.13 fold enrichment (6-mer frequency, TF over GST control)
SPIB
  binding signal: 1.08 fold enrichment (6-mer frequency, TF over GST control)
ELK3
  binding signal: 1.04 fold enrichment (6-mer frequency, TF over GST control)
FEV
  binding signal: 1.05 fold enrichment (6-mer frequency, TF over GST control)
ETV5
  binding signal: 1.1 fold enrichment (6-mer frequency, TF over GST control)
HSF1
  binding signal: 1.15 fold enrichment (6-mer frequency, TF over GST control)
SPIC
  binding signal: 1.05 fold enrichment (6-mer frequency, TF over GST control)
ELF4
  binding signal: 1.15 fold enrichment (6-mer frequency, TF over GST control)
ELK4
  binding signal: 1.15 fold enrichment (6-mer frequency, TF over GST control)
ETV2
  binding signal: 1.2 fold enrichment (6-mer frequency, TF over GST control)
ELF3
  binding signal: 1.09 fold enrichment (6-mer frequency, TF over GST control)
CRX
  binding signal: 1.51 fold enrichment (6-mer frequency, TF over GST control)
